According to PubChem BioAssay AID651599 (National Center for Advancing Translational Sciences (NCATS), 2012):
Records with an inconclusive call do not appear. Active and inactive are the calls of the source. Calls come from the whole dose curve; as a rule, active = well fitted inhibition curve with a large enough effect; inconclusive = small, poorly fitted or top-dose-only effect; inactive = no such curve, though single readings can be large or run the other way.

molecular target: Tumor susceptibility gene 101 protein (Homo sapiens) (UniProt Q99816); test: qHTS Assay for Iinhibitors of HIV-1 Budding by Blocking the Interaction of PTAP/TSG101: Hit Validation in TR assay; conditions: Tsg101 binding domain + Texas Red-labeled PTAP peptide, fluorescence polarization, 20 min; series mostly up to 57.5 µM; activity change, negative = inhibition: at the top concentration
Sequence (Q99816 whole entry, looked up, the tested form may be a part): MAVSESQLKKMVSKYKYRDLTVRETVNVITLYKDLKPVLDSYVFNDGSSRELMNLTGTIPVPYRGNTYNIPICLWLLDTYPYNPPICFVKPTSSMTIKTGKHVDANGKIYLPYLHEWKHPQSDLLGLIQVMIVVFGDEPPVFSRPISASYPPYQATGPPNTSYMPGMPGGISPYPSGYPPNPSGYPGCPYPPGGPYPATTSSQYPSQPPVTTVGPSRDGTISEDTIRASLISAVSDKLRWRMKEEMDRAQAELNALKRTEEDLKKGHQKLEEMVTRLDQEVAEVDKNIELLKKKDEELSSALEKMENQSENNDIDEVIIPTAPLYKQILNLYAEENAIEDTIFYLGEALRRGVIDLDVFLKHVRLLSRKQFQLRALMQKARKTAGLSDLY
Source text: Stages of the HIV-1 replication cycle, specifically virus assembly and release, provide underexploited targets for the development of novel antiviral inhibitors. The late stages of HIV-1 replication are mediated by the Gag precursor protein, Pr55Gag. Expression of Pr55Gag is both necessary and sufficient for the production of virus-like particles from Gag-expressing cells. The Gag protein hijacks key host proteins involved in endocytic machinery of the host cell to promote endosomal processing and viral budding. The budding process requires a direct interaction between a […] (PTAP) motif in the p6 domain of Gag and the cellular endosomal sorting protein known as Tsg101. In this way, the Gag PTAP motif promotes the host cells to recruit viral particles to the plasma membrane where the new viral particles are released, effectively turning the host cells into viral factories. A fluorescence anisotropy assay has been developed to quantitatively measure the PTAP-Tsg101 interaction which can be used to screen for inhibitors of this interaction.
This hit validation assay is similar to the primary assay but uses the Texas Red label instead of FITC.
NIH Molecular Libraries Probe Production Network [MLPCN]
NIH Chemical Genomics Center [NCGC]
PI Name: Dr. Eric Freed, NCI
Two uL of the Tsg101 binding domain in buffer (10 mM HEPES pH 7.5; 0.15 M NaCl, 0.01% Tween 20; 3 mM EDTA;0.1 mM TCEP) was dispensed into Greiner black MB 1536-well plates (final concentration 10 uM). Then, 23 nL of compounds or DMSO were delivered to each well using a pin tool. Finally, 2 uL of a TR-labeled peptide containing the PTAP motif (1) in the same buffer was dispensed (50 nM final concentration) and the binding was allowed to proceed for 20 min. at r.t. Fluorescent polarization was determined using TR excitation and polarized emission filters on a Perkin Elmer Viewlux.
Keywords: Tsg101, PTAP, Gag, HIV, fluorescent polarization, MLSMR, MLPCN, NIH Roadmap, qHTS, NCGC
% is set by controls: 0 for no effect and ±100 for the full control effect; potency is the fitted concentration of half-maximal effect.

| Structure (SMILES) | activity change, negative = inhibition | Potency |
| --- | --- | --- |
| CCOC(=O)c1c(/N=C/c2c(O)n(-c3ccccc3F)c(=S)[nH]c2=O)sc2c1CCCC2 | -9.37% (inactive) | – |
| Nc1ccc2ccc3cccc[n+]3c2c1 | – | 16.3 µM (active) |
| CN1CC=C2C(C#N)=C(N)C(C#N)(C#N)C(c3ccncc3)C2C1 (stereo unspecified) | -13.5% (inactive) | – |
| CN1Cc2c(c(C#N)c(N)n(C)c2=S)CC1(C)C | 24.8% (inactive) | – |
| CCOC(=O)C1CCCN(c2ccc([N+](=O)[O-])c3nonc23)C1 (stereo unspecified) | -2.58% (inactive) | – |
| CC(C)C[C@H]1C(=O)N2CCCC2[C@]2(O)O[C@](NC(=O)[C@@H]3C=C4c5cccc6[nH]cc(c56)CC4N(C)C3)(C(C)C)C(=O)N12 (stereo partly specified) | 11.2% (inactive) | – |
| N#CC(C#N)=Cc1ccc(-c2ccccc2F)o1 | -14.9% (inactive) | – |
| O=c1cc(C(F)(F)F)c2cc3c4c(c2o1)CCCN4CCC3 | 12.3% (inactive) | – |
| CCN(CC)c1ccc(N=Cc2c(O)n(-c3ccc(OC)cc3)c(=O)[nH]c2=O)cc1 | 2.78% (inactive) | – |
| Cc1cc(N2CCCC2)ccc1C=C(C#N)C#N | 61.5% (inactive) | – |
| CC1=NCCc2c1[nH]c1cc(O)ccc21 | 14.7% (inactive) | – |
| C#CCN1C(=O)S/C(=C\c2ccc(N3CCOCC3)cc2C)C1=O | -9.29% (inactive) | – |
| CCOC(=O)[C@]1(C#N)[C@@H]2C=CC(C(C)=O)=CN2[C@@H](C(N)=O)[C@@H]1c1ccsc1 | 54.4% (inactive) | – |
| O=C1NC(=O)N(c2ccc(F)cc2)C(=O)/C1=C/c1ccc2c(c1)CCCN2Cc1ccccc1 | 2.12% (inactive) | – |
| CC1=C[C@@H]2c3cccc4[nH]cc(c34)C[C@H]2N(C)C1 | -10.5% (inactive) | – |
| Nc1ccc2nonc2c1[N+](=O)[O-] | -5.71% (inactive) | – |
| CN1/C(=C\C=C2C(=O)NC(=S)NC2=O)C(C)(C)c2ccccc21 | 17% (inactive) | – |
| N#CCN1CCN(c2ccc(C(F)(F)F)cc2)CC1 | -12.3% (inactive) | – |
| COc1ccc(N2C(=O)NC(=O)/C(=C\c3cn(C)c4ccccc34)C2=O)cc1 | -82.3% (inactive) | – |
| CC(C)C[C@H]1C(=O)N2CCC[C@H]2[C@]2(O)O[C@](NC(=O)[C@@H]3C=C4c5cccc6[nH]cc(c56)C[C@H]4N(C)C3)(C(C)C)C(=O)N12 | 23.6% (inactive) | – |
| CCN(CC)C(=O)Cn1cc(C=C2C(=O)N(C)C(=O)N(C)C2=O)c2ccccc21 | -8.32% (inactive) | – |
| Nc1cc2nc3ccccc3nc2cc1N | -20.2% (inactive) | – |
| COc1cccc2c1C(=O)c1c(O)c3c(c(O)c1C2=O)CC(O)(C(C)=NO)CC3OC1CC(N)C(O)C(C)O1 (stereo unspecified) | -4.88% (inactive) | – |
| O=[N+]([O-])c1ccc(NCc2ccccc2)c2nonc12 | -2.23% (inactive) | – |
| CN1CCN(c2ccc([N+](=O)[O-])c3no[n+]([O-])c23)CC1 | -24.5% (inactive) | – |
| C=CCN1CCC2(C)c3cc(O)ccc3CC1C2C (stereo unspecified) | -6.86% (inactive) | – |
